Source: PubChem BioAssay (several laboratories)
MEKK2 mut-MEK5 – signal of MEK5 binding to mutant human MEKK2 PB1 domain. percent response, % at 10 µM. 290,000 compounds, 0.35% hits. bead flow cytometry, Alexa488-MEK5 binding to MEKK2 mutant; in the data active = percent response above about 24%, passing the limit was not always enough
MEKK3 PB1 HTS – MEKK3-MEK5 PB1 interaction, increase or decrease; Q99759; bead-based flow cytometry, Alexa488-MEK5 binding to MEKK3; actives lie on both sides; 0 = blocked by unlabeled MEK5, 100 = vehicle; binding response (% of control), % at 10 µM; 290,000 compounds, 1.4% hits;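 active = binding response more than 3 SD above or below the average of its plate-row segment, actives on both sides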;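 note: Alexa488 bead fluorescence after subtracting the streptavidin-only scavenger bead signal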
FID counter – fluorescent intercalator displacement, NS3 helicase counter-screen | DNA fluorescent intercalator displacement, fluorescence | inhibition, % at 7.9 µM | 290,000 compounds, 0.17% hits; in the data active = inhibition above about 37%;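 note: higher means more ethidium bromide displaced from hairpin DNA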
dFosB activator – activators of mouse delta FosB homodimer; P13346; purified delta FosB, TAMRA-CDK5 oligo fluorescence polarization; percent of positive-control signal above neutral wells; activation, % at 25 µM; 340,000 compounds, 0.99% hits; AID 493131;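 active = mean activation above about 17%, with every replicate also reaching it, limit read from the data, passing the limit was not always enough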
Target sequence (P13346 whole entry, looked up): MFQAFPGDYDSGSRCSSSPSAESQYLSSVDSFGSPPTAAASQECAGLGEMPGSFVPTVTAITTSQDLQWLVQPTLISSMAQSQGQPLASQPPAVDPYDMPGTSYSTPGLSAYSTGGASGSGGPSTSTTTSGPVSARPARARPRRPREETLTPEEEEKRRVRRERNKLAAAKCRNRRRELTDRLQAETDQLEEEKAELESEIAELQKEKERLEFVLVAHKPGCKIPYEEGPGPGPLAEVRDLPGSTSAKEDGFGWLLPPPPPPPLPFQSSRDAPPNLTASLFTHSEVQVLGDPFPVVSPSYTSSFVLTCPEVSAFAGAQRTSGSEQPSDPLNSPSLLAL
MEKK2wt PB1 HTS – raises or lowers MEK5 binding to wildtype human MEKK2 PB1 domain. binding response (% of control), % at 10 µM. AID 1531. 290,000 compounds, 1.1% hits. bead flow cytometry, Alexa488-MEK5 binding to MEKK2 WT; actives lie on both sides. Q9Y2U5; in the data active = binding response below about 67% or above about 130%
MEKK2wt confirm – raises or lowers MEK5 binding to wildtype human MEKK2, retest | shares compounds with MEKK3 PB1 HTS | bead flow cytometry, Alexa488-MEK5 binding to MEKK2 WT; actives lie on both sides | binding response (% of control), % at 10 µM | 5,900 compounds, 2.4% hits | AID 1892; in the data active = binding response below about 16% or above about 210%; inactive = in between
MEKK2mut confirm – signal of MEK5 binding to mutant human MEKK2, retest. shares compounds with MEKK3 PB1 HTS. bead flow cytometry, Alexa488-MEK5 binding to MEKK2 mutant. 5,900 compounds, 2% hits. percent response, % at 10 µM; in the data active = percent response mostly above about 71%, no sharp cut-off; inactive = mostly below about 38%;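 note: higher means compound restores mutant binding toward wildtype level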
MEKK3-MEK5 inh – confirmation of inhibitors of MEK5 binding to human MEKK3. binding response (% of control), % at 10 µM. shares compounds with MEKK3 PB1 HTS. bead flow cytometry, Alexa488-MEK5 binding to MEKK3; active compounds read low. 5,900 compounds, 1.8% hits. AID 1894;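 active = binding response below 72% of control, or above a set upper limit, though filed actives all read lower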;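 note: lower values mean stronger disruption of MEK5 binding to MEKK3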
Each line names hits and unclear results; the compound was inactive in the other large screens (follow-up assays come after a bar, where shown); [ ] = another dose, or the depositor's remark. Only some compounds are listed: those with a hit (about 2.9% of all), similar ones and a draw of the others.

CN(C)CCCN1C(=O)C(O)=C(C(=O)c2cccs2)C1c1cccc([N+](=O)[O-])c1 (configuration not stated)	MEKK3 PB1 HTS 2.0[inhibitor], MEKK2wt PB1 HTS 1.0[inhibitor] (no result: dFosB activator) | MEKK2wt confirm inactive | MEKK2mut confirm inactive | MEKK3-MEK5 inh inactive
O=C(COc1ccc(Cl)cc1)NNC(=O)c1ccc(=O)[nH]c1	none (no result: MEKK2 mut-MEK5, MEKK3 PB1 HTS, FID counter, MEKK2wt PB1 HTS)
CCCS(=O)(=O)N1CCN(CC2CC3C=CC2C3)CC1 (configuration not stated)	MEKK2 mut-MEK5 24 | MEKK2wt confirm inactive | MEKK2mut confirm inactive | MEKK3-MEK5 inh inactive
O=C(Nc1cc(C(F)(F)F)ccc1F)C1CCCCC1	MEKK3 PB1 HTS 72[inhibitor] | MEKK2wt confirm inactive | MEKK2mut confirm inactive | MEKK3-MEK5 inh inactive
CCc1ccccc1NC(=O)CSc1nc2n[nH]c(C)c2c(=N)n1-c1cccc(OC)c1	MEKK2wt PB1 HTS 140.0 | MEKK2wt confirm inactive | MEKK2mut confirm inactive | MEKK3-MEK5 inh inactive
Nc1ccc2ncccc2c1N	none (no result: MEKK2 mut-MEK5, MEKK3 PB1 HTS, FID counter, MEKK2wt PB1 HTS)
COc1cc(NC2c3ccccc3C(=O)N2Cc2ccccc2Cl)cc(OC)c1 (configuration not stated)	MEKK3 PB1 HTS 135.0 | MEKK2wt confirm inactive | MEKK2mut confirm inactive | MEKK3-MEK5 inh inactive
c1ccc(CN2CCC(Nc3ncnc4sccc34)CC2)cc1	MEKK2 mut-MEK5 51.0 | MEKK2wt confirm inactive | MEKK2mut confirm inactive | MEKK3-MEK5 inh inactive
CC1S/C(=C(\C#N)C(=O)NCc2ccco2)N(Cc2ccco2)C1=O (configuration not stated)	MEKK3 PB1 HTS 49[inhibitor], MEKK2wt PB1 HTS 38[inhibitor] | MEKK2wt confirm inactive | MEKK2mut confirm inactive | MEKK3-MEK5 inh inactive
Cc1cccc(NS(=O)(=O)c2ccc3[nH]c(=O)cc(C(=O)OC(C)C(=O)Nc4ccc([N+](=O)[O-])cc4)c3c2)c1 (configuration not stated)	none
CCCN(CC(=O)Nc1cc(Cl)cc(Cl)c1)CC(=O)Nc1ccc(F)c(F)c1F	MEKK2wt PB1 HTS 165.0 | MEKK2wt confirm inactive | MEKK2mut confirm inactive | MEKK3-MEK5 inh inactive
O=C(c1ccco1)N1CCN(CC(O)Cn2c3ccccc3c3ccccc32)CC1 (configuration not stated)	MEKK3 PB1 HTS 129.0 | MEKK2wt confirm inactive | MEKK2mut confirm inactive | MEKK3-MEK5 inh inactive
CC1CCN(c2oc(-c3ccc(F)cc3)nc2C#N)CC1	none
N#Cc1ccc(CN2CCN(c3ccc(S(=O)(=O)N4CCCC4)cn3)CC2)cc1	none (no result: MEKK2 mut-MEK5, MEKK3 PB1 HTS, FID counter, MEKK2wt PB1 HTS)
COC(=O)CCC(=O)N1CCCC(N2CCN(c3cccc(C(F)(F)F)c3)CC2)C1 (configuration not stated)	MEKK3 PB1 HTS 37[inhibitor], MEKK2wt PB1 HTS 19[inhibitor] | MEKK2wt confirm inactive | MEKK2mut confirm inactive | MEKK3-MEK5 inh inactive
COc1ccc(N2CCN(C(=O)CSc3ccc([N+](=O)[O-])cc3)CC2)cc1	none
CC(C)CC(=O)NC(=S)Nc1nc(-c2ccccc2)cs1	none
O=c1[nH]nc(SCc2cc(Cl)ccc2Cl)c(=O)[nH]1	none
O=C(C[n+]1cc(-c2ccccc2)n2c1CCC2)Nc1nc(-c2ccc(F)cc2)cs1	MEKK2wt PB1 HTS 181 | MEKK2wt confirm inactive | MEKK2mut confirm inactive | MEKK3-MEK5 inh inactive
O=C(O)CCC(=O)N1N=C(c2ccc(Br)cc2)CC1c1cccs1 (configuration not stated)	none
COCCNC(=O)CN(c1cc(Cl)ccc1OC)S(=O)(=O)c1ccc(C)c([N+](=O)[O-])c1	MEKK3 PB1 HTS 128.0 | MEKK2wt confirm 12.0[inhibitor] | MEKK2mut confirm inactive | MEKK3-MEK5 inh 71.0
CCCC[C@@H]1C=C(C(=O)O)[C@H](c2ccc3c(c2)OCO3)N1S(=O)(=O)c1ccc(C)cc1	none (no result: MEKK2 mut-MEK5, MEKK3 PB1 HTS, FID counter, MEKK2wt PB1 HTS)
O=S(=O)(c1cccc(F)c1)N1CCN(Cc2ccc3c(c2)OCO3)CC1	MEKK3 PB1 HTS 58.0[inhibitor] | MEKK2wt confirm inactive | MEKK2mut confirm inactive | MEKK3-MEK5 inh inactive
Cc1ccc(CSCC(=O)NCc2cccnc2)cc1	MEKK3 PB1 HTS 137.0 | MEKK2wt confirm inactive | MEKK2mut confirm inactive | MEKK3-MEK5 inh inactive
C=CCc1c(OC(C)=O)c2ccccc2n(C)c1=O	MEKK3 PB1 HTS 147 | MEKK2wt confirm inactive | MEKK2mut confirm inactive | MEKK3-MEK5 inh inactive
O=C(CSc1cccc[n+]1[O-])Nc1ccc2c(c1)OCO2	MEKK3 PB1 HTS 71[inhibitor] | MEKK2wt confirm inactive | MEKK2mut confirm inactive | MEKK3-MEK5 inh inactive
CCC(c1nnnn1Cc1cccs1)N1CCN(C(=O)c2ccco2)CC1 (configuration not stated)	MEKK3 PB1 HTS 0.0[inhibitor], MEKK2wt PB1 HTS -1.0[inhibitor] | MEKK2wt confirm inactive | MEKK2mut confirm inactive | MEKK3-MEK5 inh inactive
CS(=O)(=O)Nc1cccc(C(=O)OCCCOc2ccc(F)cc2)c1	MEKK3 PB1 HTS 64[inhibitor], MEKK2wt PB1 HTS 31[inhibitor] | MEKK2wt confirm inactive | MEKK2mut confirm inactive | MEKK3-MEK5 inh inactive
CCCC(C)NC(=O)Cc1ccc(S(=O)(=O)N2CCOCC2)s1 (configuration not stated)	none (no result: MEKK2 mut-MEK5, MEKK3 PB1 HTS, FID counter, MEKK2wt PB1 HTS)
COc1ccc(/C=N\NC(=O)C2=NNC(=O)C2C)cc1 (configuration not stated)	none
NNC(=O)Cn1nc(-c2ccccc2)c2ccccc2c1=O	MEKK3 PB1 HTS 2.0[inhibitor], MEKK2wt PB1 HTS 3.0[inhibitor] | MEKK2wt confirm inactive | MEKK2mut confirm inactive | MEKK3-MEK5 inh inactive
CC1Cc2ccccc2N1S(=O)(=O)c1cccc(C(=O)N2CCN(c3ncccn3)CC2)c1 (configuration not stated)	none
CCN1CCC(C(N)=O)CC1	MEKK3 PB1 HTS 0.0[inhibitor], MEKK2wt PB1 HTS 0.0[inhibitor] | MEKK2wt confirm inactive | MEKK2mut confirm inactive | MEKK3-MEK5 inh inactive
O=C(NNC(=O)c1ccccc1O)c1cc2ccccc2o1	none (no result: MEKK2 mut-MEK5, MEKK3 PB1 HTS, FID counter, MEKK2wt PB1 HTS)
O=C(NC1CCCCC1)C(c1cccs1)N(C(=O)c1ccco1)c1ccc2c(c1)OCCO2 (configuration not stated)	MEKK3 PB1 HTS 60[inhibitor] | MEKK2wt confirm inactive | MEKK2mut confirm inactive | MEKK3-MEK5 inh inactive
CCN1CCN(CCCNC(=O)c2ccc3c(c2)NC(=O)c2ccccc2S3)CC1	none
COc1ccc(CN2CCC(=O)N([C@H](CO)CC(C)C)CC2)cc1	none
O=C(O)C1C2C=CC(O2)C1C(=O)NCCC1=CCCCC1 (configuration not stated)	MEKK3 PB1 HTS 1.0[inhibitor], MEKK2wt PB1 HTS 1.0[inhibitor] | MEKK2wt confirm inactive | MEKK2mut confirm inactive | MEKK3-MEK5 inh inactive
Cc1nnn(-c2nonc2N)c1C(=O)N/N=C/c1cccc2ccccc12	none
On1c(-c2ccccc2Cl)nc2ccccc21	MEKK3 PB1 HTS 132 | MEKK2wt confirm inactive | MEKK2mut confirm inactive | MEKK3-MEK5 inh inactive
CCOC(=O)c1c(C)[nH]c(C)c1C(=O)COC(=O)c1cccc(C)c1O	none
